Data as given in PubChem BioAssay (Tox21).
Results filed as inconclusive are left out. Some compounds were tested as several samples or in several runs, with calls that do not always agree. The source made the active and inactive calls. Unless noted, calls follow the shape of the dose curve; as a rule, active = well fitted curve in the direction sought with a large enough effect in the repeat runs; inconclusive = weak or mixed curves; inactive = no such curve, though single readings can be large; an effect the other way counts as inactive or inconclusive.

Legend:
[1] = qHTS assay to identify small molecule agonists of the hypoxia (HIF-1) signaling pathway - cell viability counter screen (AID 1224844; calls by dose curve; also: nearly all actives have a fitted effect of over 50% in size; also: potency is read from the fitted curve at half-maximal effect)
Procedure, shortened: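 CellTiter-Glo luminescence read-out, 30 min RT, taken in the same wells as the beta-lactamase HRE reporter assay; HRE-bla ME-180 cells, 0.5% dialyzed FBS, 17 hr compound treatment at 37C, 5% CO2.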

[2] = qHTS assay to identify small molecule agonists of H2AX (AID 1224845; active = well fitted activation curve with a large enough effect in the signal ratio in the repeat runs, not every such curve was filed as active; the % refers to the signal ratio)
Procedure, shortened: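 Wild-type CHO-K1 cells plated overnight, then exposed 3 hr at 37C to compounds at 15 concentrations (0.76% DMSO). Lysed, then HTRF anti-pH2AX(S139)-cryptate/anti-H2AX-d2 detection after 24 hr at room temperature; emissions 665 and 620 nm.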

[3] = qHTS assay to identify small molecule agonists of the hypoxia (HIF-1) signaling pathway (AID 1224846; active = well fitted activation curve with a large enough effect in the signal ratio in the repeat runs, not every such curve was filed as active; the % refers to the signal ratio)
Procedure, shortened: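 Beta-lactamase FRET read-out (CCF4-AM substrate) from ME-180 cells carrying an HRE-driven bla reporter, after 17 hrs compound exposure at 37C/5% CO2. Cells were seeded at 2,000 per well in 0.5% dialyzed FBS medium and preincubated 5 hrs.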

[4] = qHTS assay to identify small molecule agonists of H2AX - cell viability counter screen (AID 1224847; calls by dose curve; also: nearly all actives have a fitted effect of over 30% in size; also: potency is read from the fitted curve at half-maximal effect; as to activity change, negative = cytotoxicity: top concentration of the series differs between compounds)
Procedure, shortened: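 Compounds tested at 15 concentrations were incubated 3 hr at 37C with wild-type CHO-K1 cells; cellular ATP-based luminescence (CellTiter-Glo) indicated viability.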

[5] = qHTS RealTime-Glo MT Cell Viability Assay in HepG2 cells - 24 hour (AID 1224867); also: nearly all actives have a fitted effect of over 50% in size
Procedure, shortened: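 Tox21 10K library screened in qHTS format on HepG2 cells carrying RealTime-Glo reagents. Compounds were added after a 5 h preincubation, and the luminescent signal from continuous culture was measured repeatedly during 40 h treatment.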

[6] = qHTS RealTime-Glo MT Cell Viability Assay in HEK293 cells - 32 hour (AID 1224868); also: nearly all actives have a fitted effect of over 50% in size; also: potency is read from the fitted curve at half-maximal effect; as to activity change, negative = cytotoxic: top concentration of the series differs between compounds
Procedure, shortened: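 Luminescence generated by NanoLuc from substrate produced by living HEK293 cells served as the viability signal. Each value reflects the reading at its stated time point during continuous 40 h compound exposure at 37 C.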

[7] = A CellTox Green Cytotoxicity Assay to monitor cytotoxicity in HEK293 cells - 0 hour (AID 1224869); also: nearly all actives have a fitted effect of over 50% in size
Procedure, shortened: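 Read-out: fluorescence of a cell-impermeant cyanine dye staining DNA of dead cells, proportional to cytotoxicity. HEK293, 600 cells/well with reagent, compound (23 nL DMSO) added after 5 h; reads at 0, 8, 16, 24, 32, 40 h.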

[8] = qHTS RealTime-Glo MT Cell Viability Assay in HepG2 cells - 40 hour (AID 1224870); also: nearly all actives have a fitted effect of over 50% in size
Procedure, shortened: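 HepG2 cells mixed with RealTime-Glo MT reagents (NanoLuc plus cell-permeant prosubstrate) were seeded at 600 cells/well, incubated 5 h at 37 C/5% CO2, then pinned with compounds in DMSO; nonlytic luminescence tracked viability during 40 h treatment.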

[9] = qHTS assay to identify small molecule antagonists of the estrogen related receptor (ERR) signaling pathway from Tox21 library (AID 1224848); also: nearly all actives have a fitted effect of over 50% in size; also: potency is read from the fitted curve at half-maximal effect
Procedure, shortened: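 First, 2,000 ERR cells per well were plated and held 6 h at 37 C/5% CO2. Next, compounds in DMSO were pinned in and left 18 h at 37 C. Finally, ONE-Glo was added and luminescence read after 30 min at room temperature.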

[10] = qHTS assay to identify small molecule agonists of the estrogen related receptor (ERR) signaling pathway from Tox21 library (AID 1224849; calls by dose curve; also: nearly all actives have a fitted effect of over 15% in size); details: ERR reporter cell line, ONE-Glo luciferase, 18 h; at 92.4 µM (top of the series) unless noted
Procedure, shortened: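 Luminescence readout (ONE-Glo, 30 min RT) after 18 h compound exposure at 37 C of NTP-supplied ERR reporter cells; cells were plated 6 h before compound addition by pin tool.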
% is scaled to controls: 0 for no effect and ±100 for the full control effect.

CCC1(c2ccccc2)CCC(=O)NC1=O (stereo unspecified)
inactive: Potency [1] | outcome [2] | outcome [3] | Potency [4] | Potency [5] | Potency [6] | outcome [7]

[O-][Br+2]([O-])O
inactive: Potency [1] | outcome [2] | outcome [3] | Potency [4] | Potency [5] | Potency [6] | outcome [7] | Potency [8]

CCN[C@H](C)Cc1cccc(C(F)(F)F)c1
inactive: Potency [1] | outcome [2] | outcome [3] | Potency [4] | Potency [5] | Potency [6] | outcome [7] | Potency [8]

C=CCCC#N
inactive: Potency [1] | outcome [2] | outcome [3] | Potency [4] | Potency [5] | Potency [6] | outcome [7] | Potency [8]

ClC1=C(Cl)C2(Cl)C(CBr)CC1(Cl)C2(Cl)Cl (stereo unspecified)
inactive: Potency [1] | outcome [2] | outcome [3] | Potency [5] | outcome [7] | Potency [8]
113 µM (active) and inactive: Potency [4]
49 µM (active) and inactive: Potency [6]

CCOC(=O)CC(SP(=S)(OC)OC)C(=O)OCC (stereo unspecified)
49 µM (active) and inactive: Potency [1]
inactive: outcome [2] | outcome [3] | Potency [4] | Potency [5] | Potency [6] | outcome [7]

NNCc1ccccc1
inactive: Potency [1] | outcome [2] | outcome [3] | Potency [4] | Potency [5] | Potency [6] | outcome [7] | Potency [8]

Cc1ccc2cc(C)ccc2c1
inactive: Potency [1] | outcome [2] | outcome [3] | Potency [4] | Potency [9] | activity change, positive = activation [10] 0.0091% | Potency [5] | Potency [6] | Potency [8]

CS(=O)(=O)Cl
inactive: Potency [1] | outcome [2] | outcome [3] | Potency [4] | Potency [5] | Potency [6] | outcome [7] | Potency [8]

BrCC1CO1 (stereo unspecified)
inactive: Potency [1] | outcome [2] | outcome [3] | Potency [4] | Potency [5] | Potency [6] | outcome [7]

OCC(Cl)CCl (stereo unspecified)
inactive: Potency [1] | outcome [2] | outcome [3] | Potency [4] | Potency [5] | Potency [6] | outcome [7]

COP(=O)(OC)O/C(C)=C/C(=O)N(C)C
inactive: Potency [1] | outcome [2] | outcome [3] | Potency [4] | Potency [9] | activity change, positive = activation [10] -0.44% | Potency [5] | Potency [6] | Potency [8]

CON(C)C(=O)Nc1ccc(Br)c(Cl)c1
inactive: Potency [1] | outcome [2] | outcome [3] | Potency [4] | Potency [9] | activity change, positive = activation [10] 0.491% | Potency [5] | outcome [7] | Potency [8]

O=C(Cl)/C=C/C(=O)Cl
inactive: Potency [1] | outcome [2] | outcome [3] | Potency [4] | Potency [9] | activity change, positive = activation [10] -12% | Potency [5] | outcome [7] | Potency [8]

C=CC1(C)OC(=O)N(c2cc(Cl)cc(Cl)c2)C1=O (stereo unspecified)
inactive: Potency [1] | outcome [2] | outcome [3] | Potency [4] | Potency [5] | Potency [6] | outcome [7]

CC(=NC#N)N(C)Cc1ccc(Cl)nc1
inactive: Potency [1] | outcome [2] | outcome [3] | Potency [4] | Potency [5] | Potency [6] | outcome [7] | Potency [8]

CN(C)C1CCCCC1
inactive: Potency [1] | outcome [2] | outcome [3] | Potency [4] | Potency [9] | Potency [5] | Potency [8]

C=C1C[C@@H]2[C@H](CC[C@]3(C)C(=O)CC[C@@H]23)[C@@]2(C)C=CC(=O)C=C12
inactive: Potency [1] | outcome [2] | outcome [3] | Potency [4] | activity change, positive = activation [10] -24.3% [at 42.5 µM] | Potency [5] | Potency [6] | Potency [8]

C[C@H](CN1CCOCC1)C(C(=O)N1CCCC1)(c1ccccc1)c1ccccc1
active: Potency [9] 66.3 µM
inactive: Potency [1] | outcome [2] | outcome [3] | Potency [4] | activity change, positive = activation [10] -33.1% | Potency [5] | outcome [7] | Potency [8]

C=CC=O
inactive: Potency [1] | outcome [2] | outcome [3] | Potency [4] | Potency [5] | outcome [7] | Potency [8]

CCCCCCC(=O)CCCCCC/C=C/C[C@@H](O)[C@H](O)[C@@](N)(CO)C(=O)O
inactive: activity change, negative = cytotoxicity [1] 0.46% [at 15.8 µM] | activation (H2AX phosphorylation) [2] -0.061% [at 31.6 µM] | activation [3] -0.0517% [at 15.8 µM] | activity change, negative = cytotoxicity [4] -0.19% [at 31.6 µM] | activity change, negative = cytotoxicity [5] 0.745% [at 15.8 µM] | activity change, negative = cytotoxic [6] 2.61% [at 15.8 µM] | cytotoxicity [7] 0.947% [at 15.8 µM] | activity change, negative = cytotoxic [8] 0.839% [at 15.8 µM]

COc1cc(CCN)cc(OC)c1OC
inactive: Potency [1] | outcome [2] | outcome [3] | Potency [4] | Potency [5] | Potency [6] | outcome [7] | Potency [8]

C[C@]12C=CC(=O)C=C1CC[C@@H]1[C@@H]2CC[C@@]2(C)[C@H]1CC[C@]2(C)O
inactive: Potency [1] | outcome [2] | outcome [3] | activity change, positive = activation [10] -17.6% [at 42.5 µM] | Potency [5] | Potency [6] | outcome [7]

NC1(c2ccccc2)CCCCC1
inactive: Potency [1] | outcome [2] | outcome [3] | Potency [4] | Potency [5] | Potency [6] | outcome [7] | Potency [8]

CC(C)N(Cc1ccccc1)C(=O)C(C)(C)C
inactive: Potency [1] | outcome [2] | outcome [3] | Potency [5] | Potency [6] | outcome [7] | Potency [8]

CN1COCN(Cc2cnc(Cl)s2)/C1=N\[N+](=O)[O-]
inactive: Potency [1] | outcome [2] | outcome [3] | Potency [4] | Potency [5] | Potency [6] | outcome [7] | Potency [8]

O=C1CC(=O)NC(=O)N1
inactive: Potency [1] | outcome [2] | outcome [3] | Potency [5] | Potency [6] | outcome [7]

O=C1CCCCC1Cl (stereo unspecified)
inactive: Potency [1] | outcome [2] | outcome [3] | Potency [4] | Potency [5] | Potency [6] | outcome [7] | Potency [8]

CCOC(=O)Nc1cccc(OC(=O)Nc2ccccc2)c1
inactive: Potency [1] | outcome [2] | outcome [3] | Potency [4] | Potency [5] | Potency [6] | outcome [7] | Potency [8]
